High-throughput results (PubChem)
Compounds with a hit are over-represented: about 5.7% of the library has one in this group of screens.
ClpP mod – qHTS Assay for Activators of ClpP. ATP-dependent Clp protease proteolytic subunit (Bacillus subtilis (strain 168)), P80244. purified B. subtilis ClpP, FRET peptide cleavage, 20 min. Potency, µM (titrated, usually from 57.5 µM), for inactives: top-dose activity change, negative = active. 340,000 tested, 1.9% active; active = well fitted falling curve with a large enough effect; inconclusive = small, poorly fitted or top-dose-only effect; inactive = no such curve, though single readings can be large or run the other way; also: potency is read from the fitted curve at half-maximal effect; the source files actives as falling curves though it sought activators and does not explain the sign; nearly all actives have a fitted effect of over 65% in size
Target sequence (P80244 whole entry, looked up): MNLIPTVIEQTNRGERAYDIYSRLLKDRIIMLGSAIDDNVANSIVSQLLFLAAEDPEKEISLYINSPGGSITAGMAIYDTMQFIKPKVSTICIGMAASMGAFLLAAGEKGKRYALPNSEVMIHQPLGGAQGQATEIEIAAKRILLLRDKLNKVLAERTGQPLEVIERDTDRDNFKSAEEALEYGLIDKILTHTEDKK
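Purified B. subtilis ClpP, 10 microg/mL final in Tris/HCl pH8 with KCl, BSA, glycerol and Tween-20, cleaved an Abz/nitrotyrosine-quenched decapeptide. Fluorescence (ex 320, em 430) was read at 0 and 20 min at room temperature. Delta was normalized to 5.8 microM ADEP and DMSO/no-enzyme controls.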
DRD3 agonist – qHTS of D3 Dopamine Receptor Agonist: qHTS; D(3) dopamine receptor (Homo sapiens), P35462; max activation, %; D3R DiscoveRx beta-arrestin cells, luminescence, 90 min; 410,000 tested, 0.58% active; in the data active = max activation above about 30%; also: 0% is about no effect
Target sequence (P35462 whole entry, looked up): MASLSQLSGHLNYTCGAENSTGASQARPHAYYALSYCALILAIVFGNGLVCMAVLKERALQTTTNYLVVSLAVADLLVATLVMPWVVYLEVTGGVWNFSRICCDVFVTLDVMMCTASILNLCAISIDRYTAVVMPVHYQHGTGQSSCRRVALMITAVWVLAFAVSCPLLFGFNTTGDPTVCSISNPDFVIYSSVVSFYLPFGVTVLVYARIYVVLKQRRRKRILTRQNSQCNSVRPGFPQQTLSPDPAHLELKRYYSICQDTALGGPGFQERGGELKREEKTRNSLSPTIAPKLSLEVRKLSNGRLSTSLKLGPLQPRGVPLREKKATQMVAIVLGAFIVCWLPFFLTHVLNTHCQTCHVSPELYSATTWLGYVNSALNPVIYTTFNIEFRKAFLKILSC
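Agonist-mode cell screen: cells plated at 1500/well and incubated overnight at 37 °C, then exposed to library compounds for 90 min at 37 °C. Detection reagent was added for 30–60 min at room temperature, and luminescence was read.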
GLP1R cytotox – qHTS of GLP-1 Receptor Inverse Agonists: Cytotox Screen; HEK293 cAMP-luciferase reporter cells, luminescence, 24 h; Potency, µM (highest dose often 38.3 µM), for inactives: at the top dose activity change, negative = inhibition, usual class: inhibitors; 410,000 tested, 0.13% active;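 also: loss of luciferase light is scored as toxicity; potency is read from the fitted curve at half-maximal effect; % is scaled to controls: 0 for no effect and ±100 for the full control effect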
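Step one: seed cells (200 cells/uL, DMEM with 10% Nu serum, 1% pen-strep). Step two: 12-hour incubation at 37 deg C. Step three: pin 23 nL compound, incubate 24 hr. Step four: add luciferase reagent, read luminescence 12 min later.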
GLP-1R inv ag – qHTS of GLP-1 Receptor Inverse Agonists (Inhibition Mode); Glucagon-like peptide 1 receptor (Homo sapiens), P43220; HEK293 GLP-1R CRE-luciferase, luminescence, 24 h; GLP-1R form is constitutively active; Potency, µM (series often up to 38.3 µM), inactives show at the highest dose activity change, negative = inhibition, usual class: inhibitors; 410,000 tested, 1.6% active; AID 624417, 2012; also: potency is read from the fitted curve at half-maximal effect; % is scaled to controls: 0 for no effect and ±100 for the full control effect; nearly all actives have a fitted effect of over 55% in size
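qHTS in 1536-well format: reporter HEK293 cells expressing constitutive GLP-1R activity in DMEM + 10% Nu serum, 24 hr with compounds at 37 deg C, luminescence read after 12 min with detection reagent.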
DRD3 antagonist – qHTS of D3 Dopamine Receptor Antagonist: qHTS; D(3) dopamine receptor (Homo sapiens), P35462; AID 652054, 2013; 360,000 tested, 2.5% active; D3R cells, DiscoveRx beta-arrestin luminescence, antagonist mode; hits give low values; max response, negative = inhibition, %; in the data active = max response below about -50%; inconclusive = no clear call, values can overlap the other calls; also: % is scaled to controls: 0 for no effect and ±100 for the full control effect
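Cells plated overnight at 1500 cells/well, then exposed to library compounds with dopamine controls for 90 minutes at 37 degrees C. DiscoveRx reagent added for 30–60 minutes at room temperature; luminescence read, quantitative HTS format.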
GLP-1R agonist – qHTS of GLP-1 Receptor Agonists; Glucagon-like peptide 1 receptor (Homo sapiens), P43220; HEK293 GLP-1R CRE-luciferase, luminescence, 4-6 h; cells express a hypersensitive GLP-1R form; Potency, µM (top dose mostly 45.6 µM), inactives show at the top dose activation, actives largely listed as activators; 380,000 tested, 0.007% active; also: potency is read from the fitted curve at half-maximal effect; % of control where 0% means no effect
* = called active by the depositor; ! = not active in a repeat. Unless noted, calls follow the shape of the dose curve; as a rule, active = well fitted curve in the direction sought with a large enough effect; inconclusive = small, poorly fitted or top-dose-only effect, or another doubt; inactive = no such curve, though single readings can be large; an effect the other way counts as inactive or inconclusive.

What do the screens show for `Cc1ccc2nc(-c3cccnc3)oc2c1`?
ClpP mod: 1.4µM*!; DRD3 agonist: -8; GLP1R cytotox: 0%; GLP-1R inv ag: 11%; DRD3 antagonist: -28; GLP-1R agonist: -7%

How did COc1ccccc1NS(=O)(=O)c1cc(C(=O)NCC(c2ccco2)N2CCCCC2)ccc1C (configuration not stated) do in these assays?
ClpP mod: -5%; DRD3 agonist: -25; GLP1R cytotox: -12%; GLP-1R inv ag: 10µM*; DRD3 antagonist: inconclusive; GLP-1R agonist: 10%

Results for C=CCNC(=S)N/N=C/c1ccc(N(CC)Cc2ccccc2)cc1 ?
ClpP mod: 8.9µM*; DRD3 agonist: -19; GLP1R cytotox: -21%; GLP-1R inv ag: inconclusive; DRD3 antagonist: inconclusive; GLP-1R agonist: 1%

What do the screens show for `CCOC(=O)c1c(-c2ccccc2)csc1NC(=O)/C(C#N)=C/c1ccc(O)c(OC)c1`?
ClpP mod: 28µM*; DRD3 agonist: 3; GLP1R cytotox: 47%; GLP-1R inv ag: 0%; DRD3 antagonist: -9; GLP-1R agonist: -17%

How did Clc1ccc(OCCN2CCOCC2)cc1 do in these assays?
ClpP mod: 1%; DRD3 agonist: -5; GLP1R cytotox: -4%; GLP-1R inv ag: -6%; DRD3 antagonist: -16; GLP-1R agonist: -3%

Results for Cc1ccc(Nc2c(-c3ccco3)nc3ccc(C)cn23)cc1 ?
ClpP mod: 6.3µM*; DRD3 agonist: 6; GLP1R cytotox: 11%; GLP-1R inv ag: 8%

How did C[C@@H]1CN([C@H](C)CO)C(=O)c2c(c3ccccc3n2C)-c2ccccc2CO[C@@H]1CN(C)C(=O)Nc1ccc2c(c1)OCO2 do in these assays?
ClpP mod: 1%; DRD3 agonist: 3; GLP1R cytotox: -27%; GLP-1R inv ag: inconclusive; DRD3 antagonist: -2; GLP-1R agonist: -7%

How did O=C(Cn1nc2ccccc2n1)N/N=C/c1cc([N+](=O)[O-])ccc1O do in these assays?
DRD3 agonist: 1; GLP1R cytotox: -6%; GLP-1R inv ag: -13%; DRD3 antagonist: -65*; GLP-1R agonist: 2%

What do the screens show for `N#CC[n+]1cccc(Br)c1`?
ClpP mod: -1%

What do the screens show for `CCCCN1C(=O)C(CC(=O)NCCc2ccccn2)CC(C(=O)N2CCOCC2)=C1C` (configuration not stated)?
ClpP mod: 0%; DRD3 agonist: 2; GLP1R cytotox: 5%; GLP-1R inv ag: 13%; DRD3 antagonist: -21; GLP-1R agonist: -2%

How did CCOC(=O)C1(C)CCN1C(=O)c1oc2ccccc2c1C (configuration not stated) do in these assays?
ClpP mod: -1%; DRD3 agonist: 6; GLP1R cytotox: -8%; GLP-1R inv ag: 5%; DRD3 antagonist: -22; GLP-1R agonist: 2%

What do the screens show for `O=C(C1CCN(c2ncnc3c2nc2n3CCCCC2)CC1)N1CCN(c2ccccc2)CC1`?
ClpP mod: 0%; DRD3 agonist: 12; GLP1R cytotox: -10%; GLP-1R inv ag: -15%

What do the screens show for `Cc1nc(N2CCN(c3ccccn3)CC2)c2c(C)c(C(=O)Nc3c(C)cc(Br)cc3C)sc2n1`?
ClpP mod: inconclusive; DRD3 agonist: 16; GLP1R cytotox: 4%; GLP-1R inv ag: 2µM*; DRD3 antagonist: 25; GLP-1R agonist: -3%

Results for COC(=O)c1cc2c(ccn2-c2ccc(F)cc2)n1Cc1ccc(OC(C)=O)cc1 ?
ClpP mod: 28µM*; DRD3 agonist: 6; GLP1R cytotox: -9%; GLP-1R inv ag: inconclusive; DRD3 antagonist: -3; GLP-1R agonist: 25%

Results for Cc1ccc(CN(C(=O)COc2ccc(Cl)c(C)c2)C2CCS(=O)(=O)C2)o1 (configuration not stated) ?
ClpP mod: -5%; DRD3 agonist: -9; GLP1R cytotox: -2%; GLP-1R inv ag: inconclusive

Results for CCOC(=O)C(NC(=O)Nc1ccc(F)cc1)(OCC)C(F)(F)F (configuration not stated) ?
ClpP mod: 1%; DRD3 agonist: -7; GLP1R cytotox: -8%; GLP-1R inv ag: 3%; DRD3 antagonist: -53*; GLP-1R agonist: -15%

What do the screens show for `Cc1cc(N2CCN(C)CC2)nc2ccc(NC(=O)Nc3cccc(Cl)c3)cc12`?
ClpP mod: 5%; DRD3 agonist: -22; GLP1R cytotox: inconclusive; GLP-1R inv ag: 10µM*

Results for CC(=O)c1ccc(N2CCN(S(=O)(=O)c3c(C)nc4sc(C)cn4c3=O)CC2)cc1 ?
ClpP mod: -14%; DRD3 agonist: -6; GLP1R cytotox: -1%; GLP-1R inv ag: 20%

Results for Cc1cccc(C)c1NC(=O)C(c1ccnc2ccccc12)N1CCN(C)CC1 (configuration not stated) ?
ClpP mod: inconclusive; DRD3 agonist: -11; GLP1R cytotox: 0%; GLP-1R inv ag: -6%; DRD3 antagonist: -23

Results for O=C(CSc1nc2ccccc2[nH]1)N1CCN(c2ccccc2)CC1 ?
ClpP mod: 0%; DRD3 agonist: 3; GLP1R cytotox: 3%; GLP-1R inv ag: 3%; DRD3 antagonist: 14; GLP-1R agonist: -9%

What do the screens show for `CCC(C)NCCOc1ccc(C)cc1[N+](=O)[O-]` (configuration not stated)?
DRD3 agonist: -17; GLP1R cytotox: -15%; GLP-1R inv ag: -9%; DRD3 antagonist: -60*; GLP-1R agonist: -4%

How did CCOC(=O)C1=C(C)NC2=C(C(=O)CCC2)C1c1cccs1 (configuration not stated) do in these assays?
ClpP mod: inconclusive; DRD3 agonist: -6; GLP1R cytotox: -8%; GLP-1R inv ag: 1%; DRD3 antagonist: -18; GLP-1R agonist: 14%

What do the screens show for `Clc1ccc2nc(Nc3ccccc3Cl)nc(-c3ccccc3)c2c1`?
ClpP mod: -4%; DRD3 agonist: 2; GLP1R cytotox: -7%; GLP-1R inv ag: 12%
